In PubChem BioAssay one finds composite z-score, composite Z-score and z-score data, which are given here for five molecules.

One experiment deals with Albumin (Bos taurus) (UniProt P02769). The experiment in a line: compounds binding labelled BSA control protein – biochemical, small-molecule microarray, Alexa647 label, 635/667 nm fluorescence, artefact control for SMM control protein annotation, profiling panel (AID 1118).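 Further: score merges 667 nm emission intensity and signal-to-noise per printed compound spot.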 Particulars: BSA-A647 binding, fluorescence 635 nm, higher = more signal.
The nature of experiment [1]: probe aXIP binding to arrayed compounds – biochemical, NeuroSMM set, 635/667 nm fluorescence, primary screen (AID 1119).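 Further: probe is the protein aXip251-270 applied at 1 µg/mL to compound-printed slides; binding of probe to printed compounds measured as 667 nm fluorescence plus signal to noise.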 Particulars: small-molecule microarray, higher = more signal, called active from +8 up or from −8 down.
Experiment [2] can be described thus: probe aNOTCH3 binding on compound microarray – biochemical, small-molecule microarray, 635/667 nm fluorescence, primary screen (AID 1120).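 Further: probe is a biotin-tagged antibody raised against NOTCH3 rather than NOTCH3 protein; score merges spot fluorescence near 667 nm with spot signal to noise.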 Particulars: higher = more signal.
A short description of experiment [3]: probe aNOTCH2 binding on compound microarray – biochemical, small-molecule microarray, 635/667 nm fluorescence, primary screen (AID 1121).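 Further: score merges feature fluorescence read at 667 nm with its signal to noise.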 Particulars: higher = more signal.
Experiment [4] deals with Carbonic anhydrase 2 (Homo sapiens) (UniProt P00918). The experiment in a line: compounds binding carbonic anhydrase 2 – biochemical, small-molecule microarray, Alexa647-labelled CAII, profiling panel (AID 1122). Particulars: CAII-A647 binding fluorescence, higher = more signal.
Experiment [5] can be described thus: COS7 lysate on small-molecule microarray, probe aHis, 635 nm (AID 1123).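 Further: z-score combines 667nm fluorescence intensity with signal-to-noise per printed compound spot.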 Particulars: COS7 cell lysate, fluorescence, higher = more signal.
Experiment [6] is described as follows: probe aLAP1 signal on lysate-treated microarray – cell lysate, small-molecule microarray, COS7 lysate, primary screen (AID 1124).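 Further: lysate comes from COS7 cells expressing LAP1 and is applied at 0.3 µg/mL; score merges spot fluorescence near 667 nm with signal-to-noise over triplicate slides.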 Particulars: probe aLAP1, fluorescence, higher = more signal.
A further experiment relates to Sam68 (KHDRBS1). Kind of experiment: compounds binding KHDRBS1 protein – biochemical, small-molecule microarray, 635 nm fluorescence, primary screen (AID 1125).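 Further: score merges 667 nm channel intensity with signal to noise over triplicate slides.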 Particulars: higher = more signal.
Experiment [7] concerns Chordin-like protein 2 (CHRDL2). Kind of experiment: compounds binding chordin-like 2 – biochemical, small-molecule microarray, 635 nm fluorescence, primary screen (AID 1126).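 Further: printed compound slides probed with Chrdl2 protein at 4 µg/mL for 1 h at 4 C; score merges 667 nm emission intensity with signal to noise over three replicate slides.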 Particulars: fluorescence 635 nm, higher = more signal.
In experiment [8] the target is Concanavalin-A (Canavalia ensiformis) (UniProt P02866). The experiment in a line: compounds binding concanavalin A lectin – biochemical, small-molecule microarray, Alexa647 label, 635 nm, artefact control for SMM control protein annotation, primary screen (AID 1127).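 Further: z combines 667 nm emission intensity with signal-to-noise across three replicate slides.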 Particulars: ConA-A647 binding fluorescence, higher = more signal.
Experiment [9] is described as follows: compounds binding Alexa647 anti-His antibody – biochemical, small-molecule microarray, 635 nm fluorescence, artefact control for SMM control protein annotation, primary screen (AID 1128).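 Further: score merges feature fluorescence with signal-to-noise for each printed compound spot.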 Particulars: higher = more signal.
Experiment [10] concerns Human papillomavirus type 1a E7 protein (residues 1-88). The experiment in a line: HPV1a E7 small-molecule binders, primary screen, biochemical, small-molecule microarray, residues 1-88, 635 nm (AID 1129). Particulars: small-molecule microarray binding, fluorescence 635 nm; higher = more signal.
The target of experiment [11] is Focal adhesion kinase 1 (Homo sapiens) (UniProt Q05397). Kind of experiment: PTK2 protein binding on printed compound slides – biochemical, small-molecule microarray, 635/667 nm fluorescence, BSA, DTT, primary screen (AID 1130).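 Further: composite of spot emission at 667 nm and signal to noise over triplicate slides.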 Particulars: 635 nm fluorescence, higher = more signal.
In experiment [12] the test system is Fibrinogen (Alexa647-labelled). The experiment in a line: Alexa647-fibrinogen binding to printed small molecules – biochemical, small-molecule microarray, 635/667 nm fluorescence, artefact control for SMM control-protein annotation, profiling panel (AID 1131).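 Further: z-score merges 667 nm fluorescence with per-spot signal-to-noise over triplicate slides.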 Particulars: fibrinogen-A647 binding fluorescence, higher = more signal.
In experiment [13] the target is Follistatin (Homo sapiens) (UniProt P19883). Kind of experiment: FST protein binding to printed compounds – biochemical, small-molecule microarray, 635/667 nm fluorescence, primary screen (AID 1132). Particulars: 635 nm fluorescence, higher = more signal.
The target in experiment [14] is Fibroblast growth factor 2 (Homo sapiens) (UniProt P09038). The experiment in a line: basic fibroblast growth factor binding to printed compounds – biochemical, small-molecule microarray, 635/667 nm fluorescence, primary screen (AID 1133). Particulars: FGF2, fluorescence 635/667, higher = more signal.
Experiment [15] in a line: JC-1 mitochondrial potential readout, lung cancer cells – cell-based, A549, JC-1 fluorescence, basal, 24 h, 100 nL, profiling panel (AID 1138).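 Further: A549 lung adenocarcinoma cells under basal conditions with no added stimulus; test concentration not given here.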 Particulars: higher = more signal.
Another experiment deals with Lefty1. The experiment in a line: Lefty1 protein binding to printed compounds – biochemical, small-molecule microarray, 635/667 nm fluorescence, primary screen (AID 1139). Particulars: fluorescence 635/667, higher = more signal.
Experiment [16] has as its system wheat germ agglutinin (Triticum aestivum), Alexa647-labelled. The experiment in a line: Alexa647-WGA lectin binding to printed small molecules – biochemical, small-molecule microarray, 635/667 nm fluorescence, artefact control for SMM control-protein annotation, profiling panel (AID 1140).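 Further: score merges 667 nm feature emission with signal to noise over triplicate slides.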 Particulars: WGA-A647 binding, 635 nm fluorescence, higher = more signal.
The target in experiment [17] is Luciferin 4-monooxygenase (Photinus pyralis) (UniProt P08659). The experiment in a line: inhibition of purified Photinus pyralis luciferase – biochemical, luminescence, purified enzyme, 2006 set, primary screen (AID 1141).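 Further: cell-free assay with purified firefly luciferase at 100 ng per well in PBS; test concentration not given here.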 Particulars: purified firefly luciferase, SteadyGlo luminescence, 30 min; higher = more signal, called active from +8 up or from −8 down.

Activity calls are given as the source filed them.

Sequence of Focal adhesion kinase 1 (Homo sapiens) (Q05397 whole entry, looked up): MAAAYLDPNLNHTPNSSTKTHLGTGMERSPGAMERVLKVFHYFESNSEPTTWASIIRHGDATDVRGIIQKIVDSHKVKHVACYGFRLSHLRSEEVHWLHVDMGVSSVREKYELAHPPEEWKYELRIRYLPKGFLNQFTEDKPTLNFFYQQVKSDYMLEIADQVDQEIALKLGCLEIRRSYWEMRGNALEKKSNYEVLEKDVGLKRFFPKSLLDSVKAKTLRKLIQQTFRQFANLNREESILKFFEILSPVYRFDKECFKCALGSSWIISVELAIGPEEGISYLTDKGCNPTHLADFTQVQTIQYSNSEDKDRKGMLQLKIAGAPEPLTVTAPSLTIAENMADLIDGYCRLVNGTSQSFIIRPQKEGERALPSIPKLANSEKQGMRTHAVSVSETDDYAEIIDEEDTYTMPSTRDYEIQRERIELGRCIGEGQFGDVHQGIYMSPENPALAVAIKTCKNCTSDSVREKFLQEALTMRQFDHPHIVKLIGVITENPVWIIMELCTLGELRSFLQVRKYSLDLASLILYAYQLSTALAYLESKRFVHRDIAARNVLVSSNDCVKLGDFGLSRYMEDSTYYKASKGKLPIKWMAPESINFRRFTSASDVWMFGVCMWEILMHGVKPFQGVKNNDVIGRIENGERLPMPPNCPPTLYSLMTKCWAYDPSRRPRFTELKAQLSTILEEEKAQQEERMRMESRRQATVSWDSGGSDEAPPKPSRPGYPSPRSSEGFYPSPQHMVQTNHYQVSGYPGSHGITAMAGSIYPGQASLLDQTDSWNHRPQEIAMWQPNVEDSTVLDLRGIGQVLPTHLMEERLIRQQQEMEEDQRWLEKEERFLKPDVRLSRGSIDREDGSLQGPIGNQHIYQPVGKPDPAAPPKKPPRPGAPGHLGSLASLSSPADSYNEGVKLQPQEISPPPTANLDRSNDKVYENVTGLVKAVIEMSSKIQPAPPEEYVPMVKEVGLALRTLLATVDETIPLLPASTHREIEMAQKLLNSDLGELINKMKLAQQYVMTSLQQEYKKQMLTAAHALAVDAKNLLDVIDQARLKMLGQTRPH
Sequence of Albumin (Bos taurus) (P02769 whole entry, looked up): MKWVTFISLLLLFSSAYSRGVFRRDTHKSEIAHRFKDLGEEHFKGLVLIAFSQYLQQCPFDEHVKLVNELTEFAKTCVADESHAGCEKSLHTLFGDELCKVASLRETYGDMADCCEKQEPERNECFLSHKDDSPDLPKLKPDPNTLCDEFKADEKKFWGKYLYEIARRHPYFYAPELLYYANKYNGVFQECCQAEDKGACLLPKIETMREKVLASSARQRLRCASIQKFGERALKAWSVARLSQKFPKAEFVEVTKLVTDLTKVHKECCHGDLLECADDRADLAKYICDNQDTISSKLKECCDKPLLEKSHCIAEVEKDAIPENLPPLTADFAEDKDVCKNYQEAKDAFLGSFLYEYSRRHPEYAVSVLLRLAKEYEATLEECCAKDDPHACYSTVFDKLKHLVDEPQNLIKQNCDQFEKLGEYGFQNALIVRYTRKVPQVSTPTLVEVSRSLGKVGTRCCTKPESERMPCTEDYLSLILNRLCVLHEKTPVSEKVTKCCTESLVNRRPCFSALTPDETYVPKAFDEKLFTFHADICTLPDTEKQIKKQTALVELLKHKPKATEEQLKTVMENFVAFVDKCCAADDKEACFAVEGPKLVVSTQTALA
Sequence of Concanavalin-A (Canavalia ensiformis) (P02866 whole entry, looked up): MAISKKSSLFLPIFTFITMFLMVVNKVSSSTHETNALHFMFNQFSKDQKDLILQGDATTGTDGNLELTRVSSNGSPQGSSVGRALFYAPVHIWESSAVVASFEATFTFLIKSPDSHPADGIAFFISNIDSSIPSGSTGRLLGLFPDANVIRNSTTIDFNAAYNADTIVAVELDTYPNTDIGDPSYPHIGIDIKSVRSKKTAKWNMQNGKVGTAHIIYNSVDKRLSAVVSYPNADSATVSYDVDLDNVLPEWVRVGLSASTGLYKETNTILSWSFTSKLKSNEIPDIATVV
Sequence of Luciferin 4-monooxygenase (Photinus pyralis) (P08659 whole entry, looked up): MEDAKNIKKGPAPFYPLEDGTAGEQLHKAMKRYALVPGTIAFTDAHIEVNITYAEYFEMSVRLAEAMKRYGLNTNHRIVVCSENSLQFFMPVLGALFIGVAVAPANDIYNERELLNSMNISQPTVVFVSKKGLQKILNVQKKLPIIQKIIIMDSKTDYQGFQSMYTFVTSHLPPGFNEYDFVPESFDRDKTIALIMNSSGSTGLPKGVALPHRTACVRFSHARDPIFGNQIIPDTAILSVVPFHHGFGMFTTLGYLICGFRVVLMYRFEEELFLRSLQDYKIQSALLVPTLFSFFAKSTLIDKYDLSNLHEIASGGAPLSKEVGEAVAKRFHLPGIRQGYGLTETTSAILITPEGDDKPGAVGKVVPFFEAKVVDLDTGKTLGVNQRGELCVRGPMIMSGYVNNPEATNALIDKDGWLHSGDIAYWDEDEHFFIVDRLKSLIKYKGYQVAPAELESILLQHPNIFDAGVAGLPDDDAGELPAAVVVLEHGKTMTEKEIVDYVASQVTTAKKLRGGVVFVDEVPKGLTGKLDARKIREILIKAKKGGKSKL
Sequence of Fibroblast growth factor 2 (Homo sapiens) (P09038 whole entry, looked up): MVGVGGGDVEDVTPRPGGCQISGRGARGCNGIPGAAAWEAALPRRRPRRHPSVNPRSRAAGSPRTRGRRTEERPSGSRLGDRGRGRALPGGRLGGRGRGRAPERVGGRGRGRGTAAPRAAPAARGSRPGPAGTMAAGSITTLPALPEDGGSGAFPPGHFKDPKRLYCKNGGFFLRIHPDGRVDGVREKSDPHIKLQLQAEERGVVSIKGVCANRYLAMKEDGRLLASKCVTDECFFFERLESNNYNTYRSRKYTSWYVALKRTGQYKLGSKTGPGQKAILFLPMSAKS
Sequence of Follistatin (Homo sapiens) (P19883 whole entry, looked up): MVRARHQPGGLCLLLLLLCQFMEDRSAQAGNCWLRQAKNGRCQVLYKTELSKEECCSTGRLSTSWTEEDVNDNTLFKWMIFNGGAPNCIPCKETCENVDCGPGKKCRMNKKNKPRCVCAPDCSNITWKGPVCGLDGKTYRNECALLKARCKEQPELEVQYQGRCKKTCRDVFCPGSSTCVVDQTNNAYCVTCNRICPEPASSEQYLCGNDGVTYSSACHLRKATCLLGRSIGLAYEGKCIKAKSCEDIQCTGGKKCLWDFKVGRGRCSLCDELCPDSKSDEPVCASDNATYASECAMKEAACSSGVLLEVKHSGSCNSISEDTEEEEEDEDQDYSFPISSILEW

Consider `CO[C@H]1O[C@H](CO)[C@@H](OC(=O)Nc2cccc(F)c2)[C@H](OC(=O)Nc2ccc3c(c2)OCO3)[C@@H]1OC(=O)Nc1ccc2c(c1)OCO2`, for which the composite z-score was 0.364 with Albumin (Bos taurus); 0.15 in experiment [2]; -0.0247 in [3]; 0.753 in [4]; 1.64 in [5]; 0.678 in experiment [6]. Further, the composite z-score was determined as 1.32 in the experiment on Sam68 (KHDRBS1); 0.149 in experiment [7]; 0.708 in experiment [8]; 2.61 in experiment [9]; 1.29 in experiment [10]; 0.243 in experiment [11]. In addition, the composite z-score was 0.973 in experiment [12]; 1.25 in experiment [13]; 0.217 in experiment [14]; 0.278 in the experiment on Lefty1; 0.654 in experiment [16]. Moreover, in experiment [1], the composite Z-score is 0.942 (inactive). Besides, the figures for the z-score in experiment [15] and in experiment [17] were -0.307 and -4.46 (inactive), respectively.

In the case of `Cc1ccc(S[C@]2(C(=O)NC3CC3)CC(=O)N(C3Cc4ccccc4C3)[C@@H]2c2ccc(CO)cc2I)cc1`, the composite z-score with Albumin (Bos taurus) is -0.15; in [2], -0.283; in [3], -0.121; in experiment [4] it was 0.535; in [5], 0.897; in experiment [6], 1.68. Also, the composite z-score in the experiment with Sam68 (KHDRBS1) is -0.5; in [7], -0.486; in [8], 0.0714; in experiment [9] it was 0.447; in experiment [10], 0.275; in [11] it was -0.3. Besides, the composite z-score in experiment [12] is 0.484; in experiment [13] it was 0.0932; in [14], -0.115; in the experiment with Lefty1, -1.32; in experiment [16] it was -0.409. In addition, the composite Z-score in experiment [1] was -0.216 (inactive). The figures for the z-score in experiment [15] and in [17] were 1.57 and -1.28 (inactive), respectively.

As for `CCOC(=O)C=C1C[C@@H](c2cccc([N+](=O)[O-])c2)O[C@@H](c2cccc([N+](=O)[O-])c2)O1`, the composite z-score with Albumin (Bos taurus) was 0.817; in [2], 0.13; in experiment [3] it was -0.125; in experiment [4], 0.425; in [5], 2.07; in experiment [6], 0.863. For the same molecule, the composite z-score in the experiment on Sam68 (KHDRBS1) came out at 1.32; in experiment [7], 0.338; in experiment [8], 1.1; in experiment [9], 1.1; in experiment [10], 1.11; in experiment [11] it was 0.867. The composite z-score in experiment [12] was 0.871; in experiment [13], 0.669; in experiment [14], 0.715; in the experiment on Lefty1, 0.279; in experiment [16] it was 0.697. For the same molecule, in experiment [1], the composite Z-score was 0.636 (inactive). The z-score in experiment [15] is 3.03; in experiment [17], 1.31 (inactive).

Take `O=C1NC(=O)C2C1C=CC(C(O)c1ccc(F)cc1)N2Nc1ccc(Cl)cc1Cl` (stereo not given): the composite z-score with Albumin (Bos taurus) was 0.369; in experiment [2], 0.0488; in experiment [3], -0.0113; in [4], 0.732; in experiment [5], 2.4; in experiment [6], 0.591. The composite z-score was 0.246 in the experiment on Sam68 (KHDRBS1); -0.242 in experiment [7]; -0.345 in experiment [8]; 1.97 in [9]; 0.638 in experiment [10]; -0.0637 in experiment [11]. Further, the composite z-score in [12] is -0.566; in experiment [13] it was -0.157; in experiment [14] it was -0.459; in the experiment on Lefty1, -0.334; in [16], -0.0287. Besides, the composite Z-score in [1] is 1.69 (inactive). The values for the z-score in experiment [15] and in [17] were -0.553 and -1.32 (inactive), respectively.

`CN1C(=O)C2C(C1=O)C1C=C(CCCO)C2C(C2CC2)N1C` (stereo not given): the composite z-score in the experiment with Albumin (Bos taurus) is 0.913; in experiment [2], -0.16; in experiment [3] it was -0.149; in [4], 0.839; in [5], 0.746; in experiment [6] it was -0.67. Besides, the composite z-score with Sam68 (KHDRBS1) was -0.293; in experiment [7], -0.338; in experiment [8], -1.39; in experiment [9], -0.194; in experiment [10] it was -0.404; in experiment [11] it was 0.813. Further, the composite z-score is -1.04 in experiment [12]; -0.39 in experiment [13]; 0.628 in experiment [14]; -0.991 with Lefty1; 0.0425 in experiment [16]. Besides, the composite Z-score in experiment [1] was 0.178 (inactive). The z-score is 0.772 in [15] and -0.224 (inactive) in [17].
